Shown are actives, neighbours in structure and some others; about 7.5% of the full set was active somewhere.
Rab9 prom act = activators of Rab9 promoter. Huh7 Rab9 promoter-luciferase reporter, luminescence, 24 h. Potency, µM (series often up to 9.22 µM), for the others: top-dose activation, negative = inhibition, actives largely listed as activators. hit rate 2.8% among 320,000; also: % of control where 0% means no effect; nearly all actives have a fitted effect of over 60% in size
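Huh7 cells stably carrying Rab9 promoter–luciferase reporter, plated 1500 cells/well, compound added after 2 h and incubated 24 h at 37 °C; luciferase luminescence then read after 10 min with detection reagent.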
FLuc modulator = firefly luciferase modulation, counter-screen for miR-21 project; P08659; purified FLuc, Km substrates, luminescence inhibition; Potency, µM (doses to about 57.5 µM), for the others: at the highest dose activity change, negative = inhibition, actives largely listed as inhibitors; hit rate 6.9% among 360,000; AID 588342;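 also: plate controls were vehicle for no effect and reference inhibitor for full effect; nearly all actives have a fitted effect of over 55% in size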
Target sequence (P08659 whole entry, looked up): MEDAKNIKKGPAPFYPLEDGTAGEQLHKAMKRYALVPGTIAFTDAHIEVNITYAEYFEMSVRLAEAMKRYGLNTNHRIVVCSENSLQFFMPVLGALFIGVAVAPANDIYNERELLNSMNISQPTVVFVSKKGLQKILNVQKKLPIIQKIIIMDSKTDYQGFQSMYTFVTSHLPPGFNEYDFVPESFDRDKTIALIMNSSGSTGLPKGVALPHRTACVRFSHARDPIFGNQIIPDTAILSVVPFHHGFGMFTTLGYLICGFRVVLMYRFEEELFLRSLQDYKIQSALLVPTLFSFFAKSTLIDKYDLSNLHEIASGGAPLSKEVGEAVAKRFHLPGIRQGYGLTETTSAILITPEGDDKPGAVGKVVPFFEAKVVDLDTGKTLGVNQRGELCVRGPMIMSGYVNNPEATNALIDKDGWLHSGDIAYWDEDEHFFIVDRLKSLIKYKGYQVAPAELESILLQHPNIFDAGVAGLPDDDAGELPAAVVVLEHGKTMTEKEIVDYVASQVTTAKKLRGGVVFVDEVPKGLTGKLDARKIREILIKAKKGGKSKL
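Biochemical qHTS of compounds, final roughly 60 µM downward over six points, against 10 nM purified firefly luciferase using Km concentrations of substrates (10 uM D-luciferin, 10 uM ATP) in Tris acetate pH 7.5 buffer; luminescence output.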
SMN2 splice up = enhancers of SMN2 splice variant expression; HEK293 SMN2-luciferase splicing reporter, luminescence, 30-36 h; Potency, µM (doses to about 46.1 µM), inactives show top-dose activity change, positive = activation, most hits filed as activators; hit rate 2.8% among 210,000; AID 1458; also: % of control where 0% means no effect; nearly all actives have a fitted effect of over 55% in size
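qHTS luciferase splicing reporter: luminescence rises when SMN2 exon 7 is included in transfected HEK293 cells. Compound exposure lasted 30-36 h at 37C, with 4.5 mM final sodium butyrate as control, followed by a ONE-Glo read.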
Luc counter = counter-screen: inhibitors of Kinase-Glo firefly luciferase; Q27757; hit rate 0.28% among 200,000; Potency, µM (top dose mostly 38.3 µM), for the others: at the highest dose activity change, negative = inhibition, hits mostly inhibitors; AID 1379; Kinase-Glo luciferase, ATP luminescence, 8 min; also: % is scaled to controls: 0 for no effect and ±100 for the full control effect; nearly all actives have a fitted effect of over 60% in size
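Substrate mix (final 50 mM imidazole pH 7.2, 50 mM KCl, 7 mM MgCl2, 10 uM ATP, 0.01% Tween 20, 0.05% BSA) plus pin-tool compound, then Kinase-Glo detection mix; 8 min ambient, luminescence read.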
NPC1 prom act = activates the NPC1 promoter; Huh7 NPC1 promoter luciferase reporter, 24 h; Potency, µM (series often up to 9.22 µM), for inactives: at the top dose activation, hits mostly activators; hit rate 2.4% among 320,000; AID 485313; also: % of control where 0% means no effect; nearly all actives have a fitted effect of over 60% in size
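Huh7 cells stably carrying NPC1 promoter–luciferase, plated in Opti-MEM with 10% FBS for 2 h, were exposed to compound in DMSO for 24 h at 37 °C; luciferase reagent was added for 10 min and luminescence read.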
ELG1 genotox = inducers of genotoxicity in HEK293T ELG1-luciferase cells. HEK293T ELG1-luciferase reporter, luminescence, 16 h. Potency, µM (top dose mostly 46 µM), for inactives: at the highest dose activity change, positive = activation, actives largely listed as activators. hit rate 1.3% among 330,000. AID 504466; also: % of control where 0% means no effect; nearly all actives have a fitted effect of over 60% in size
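Genotoxic stress is detected as increased luminescence from luciferase-tagged ELG1 in HEK293T cells, measured with ONE-Glo after a 16 hr treatment at 37 °C.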
Starred values were filed as active, the others as inactive; ? = inconclusive; nt = no result shown. Calls follow the shape of the dose curve; as a rule, active = well fitted curve in the direction sought with a large enough effect; inconclusive = small, poorly fitted or top-dose-only effect, or another doubt; inactive = no such curve, though single readings can be large; an effect the other way counts as inactive or inconclusive. Potency is read from the fitted curve at half-maximal effect.

SMILES	Rab9 prom act	FLuc modulator	SMN2 splice up	Luc counter	NPC1 prom act	ELG1 genotox
Cc1nn(CCC(=O)Nc2cc(F)ccc2F)c(=O)c2nn(-c3ccccc3)c(C)c12	nt	-1.5%	nt	nt	nt	nt
COc1cc(NC(=O)CCC(=O)Nc2ccc3nc(N4CCOCC4)cc(C)c3c2)cc(OC)c1OC	16.5%	15.1µM*	nt	nt	24.1%	6.2%
Cc1ccccc1CNC(=O)c1ccc(CSc2nc3cccnc3n2Cc2ccccc2)cc1	nt	1.5%	nt	nt	nt	nt
O=C(Nc1ccc(N2CCOCC2)cc1)c1c(F)cccc1Cl	1.8%	-2.0%	-0.2%	-2.3%	-1.9%	18.7%
Cc1cc(C)n(CCc2nc3c4ccccc4nc(N4CCN(c5cccc(C)c5C)CC4)n3n2)n1	nt	-0.6%	-1.7%	nt	nt	nt
Cc1ccc(NC(=O)Nc2c(C)n(C)n(-c3ccccc3)c2=O)c(Cl)c1	nt	-3.5%	-4.5%	nt	nt	nt
Cc1ccc(Cc2nc(-c3ccncc3)no2)cc1	11.2%	-13.8%	1.6%	-0.2%	4.2%	0.0%
CC(C)(C)c1ccc(/C=C/C(=O)NC2=NCCS2)cc1	0.398µM*	0.757µM*	?	-4.3%	0.501µM*	?
CCc1ccc2nc(NC(=O)c3ccc(N4C(=O)CCC4=O)cc3)sc2c1	23.6%	8.49µM*	nt	nt	22.7%	8.0%
Fc1ccccc1/C=N/n1cc(-c2ccccc2)[nH]c1=S	3.98µM*	?	nt	nt	1.12µM*	2.2%
COc1ccc(N=Cc2[nH]c3ccccc3c2O)cc1	?	2.13µM*	?	-19.4%	8.5%	12.9%
OCc1cc(Br)ccc1OCc1nc2ccccc2s1	2.82µM*	5.36µM*	nt	nt	3.16µM*	?
N/C(=N\OC(=O)c1ccc(Cl)cc1)c1ccc(Cl)cc1	?	3.01µM*	?	-7.2%	?	?
CCCCC(=O)Nc1nc2ccc(C(=O)OC)cc2s1	2.24µM*	?	?	-2.3%	?	?
ClCc1nnc(-c2ccccc2)o1	0.3%	-8.7%	-6.1%	-3.9%	-3.6%	-1.2%
Cc1ccc(NC(=O)c2cc(S(=O)(=O)N3CCc4ccccc43)ccc2F)cc1Cl	nt	3.1%	nt	nt	nt	nt
CCOC(=O)c1cccc(NC(=O)c2cc3ccccc3o2)c1	1.26µM*	5.36µM*	nt	nt	?	-4.5%
CCOc1ccc(NC(=O)CC2C(=O)N(c3ccc(C)cc3)C(=O)N2C2CCCCC2)cc1 (stereo not drawn)	nt	?	16.7%	nt	nt	nt
Cc1cc(N(C)C)ccc1N=Nc1ccc2ncccc2c1	0.891µM*	0.426µM*	nt	nt	3.16µM*	4.61µM*
Nc1nonc1-c1noc(CCCN2C(=O)c3ccccc3C2=O)n1	?	23.9µM*	?	-3.1%	?	?
CN(C)S(=O)(=O)c1cccc(NC(=O)c2c[nH]c3ccccc23)c1	16.8%	21.3µM*	nt	nt	15.4%	-11.6%
COc1ccccc1-c1ccc(SCC(=O)NCCc2ccccc2)nn1	22.0%	-11.5%	-4.6%	-1.6%	-3.1%	-1.8%
COc1ccc(CCNC(=O)c2nnn(-c3ccc4c(c3)OCCO4)c2N)cc1OC	-4.5%	19µM*	nt	3.1%	13.2%	9.7%
O=C(/C(=C/O)N=Nc1cccc(C(F)(F)F)c1)c1ccccc1	9.3%	?	-86.5%	0.1%	-0.4%	-2.6%
Cc1cccc(OCCCC(=O)Nc2ccc(S(=O)(=O)Nc3onc(C)c3C)cc2)c1	1.8%	-0.5%	9.5%	-1.4%	0.3%	-2.1%
CC(=O)N1CCN(c2ccc(NC(=O)c3ccc4c(c3)OCCO4)cc2Cl)CC1	-1.2%	6.01µM*	nt	-1.1%	9.0%	-6.8%
N#CC1=C(N)Oc2n[nH]c(-c3ccccc3)c2C1c1cccnc1 (stereo not drawn)	12.6%	4.7%	3.55µM*	-3.3%	3.1%	0.4%
CC(=O)N1c2ccc(S(=O)(=O)N3CCCCCC3)cc2CC1C(=O)NCc1ccccc1F (stereo not drawn)	nt	-3.9%	nt	nt	nt	nt
Cc1cnc(C(=O)Nc2ccc(F)c(F)c2)cn1	2.51µM*	?	12.6µM*	-16.1%	?	16.4µM*
O=S1(=O)N=C(N=Nc2c(O)[nH]c3ccccc23)c2ccccc21	1.2%	?	-16.1%	-5.1%	-4.4%	-3.7%

Assay outcomes (PubChem BioAssay)
